# What was measured:
# Format in all cases: functional
# Plasmodium falciparum [1] = experiment: GSK_TCMDC: Inhibition of Plasmodium falciparum 3D7 in whole red blood cells, using parasite LDH activity as an index of growth. Test compounds present at 2uM
# Plasmodium falciparum [2] = experiment: GSK_TCMDC: Inhibition of Plasmodium falciparum Dd2 in whole red blood cells, using parasite LDH activity as an index of growth. Test compounds present at 2uM
# HepG2 = experiment: GSK_TCMDC: Percent inhibition of human HepG2 cell line. Test compounds present at 10uM.
SMILES,Inhibition (Plasmodium falciparum [1]),Inhibition (Plasmodium falciparum [2]),Inhibition (HepG2)
CC(C(=O)OCCOCn1cnc2c(=O)[nH]c(N)nc21)N(C)C(=O)OC(C)(C)C (stereo not drawn),87%,0%,28%
COc1ccc(CN2CCC(Oc3cccc(NC(=O)c4ccc(C(F)(F)F)cc4)c3)CC2)cc1.O=C(O)C(F)(F)F,95%,20%,35%
Cc1cccc2nc(-c3cccc(-c4cccc(CNCc5ccc(S(C)(=O)=O)cc5)c4)c3)[nH]c12.O=C(O)C(F)(F)F,100%,66%,13%
O=C(N[C@@H](CC1CCCCC1)C(=O)NCc1cccc(C(F)(F)F)c1)c1ccc(O)c(-c2ccc(Cl)c(Cl)c2)c1,98%,100%,0%
COc1ccc(NC(=O)/C=C/c2cc(Br)ccc2F)cc1OCCN(C(C)C)C(C)C.O=C(O)C(F)(F)F,100%,14%,22%
NC(=O)c1ccsc1NC(=O)CNC(c1ccc(F)cc1)c1cccs1 (stereo not drawn),92%,71%,31%
O=C(Nc1ccc2ccccc2n1)c1ccccc1-c1ccccc1,90%,83%,14%
CSc1nnc2n(Cc3ccccc3)c(=O)c3c(n12)-c1ccccc1CC31CCCCC1,93%,0%,0%
CN1CCN(CCCN(Cc2cccc(-c3ccc(CNCCc4ccccc4)cc3)c2)C(=O)Nc2ccccc2)CC1.O=C(O)C(F)(F)F,100%,91%,61%
CCOc1cc(C(=O)NCCN(CC)c2cccc(C)c2)ccc1-c1nc2cc(Cl)ccc2[nH]1,100%,80%,0%
O=C(Nc1ccc(Cl)cc1F)N[C@H]1CCN(CCCCCNC(=O)C2CC2c2ccc(Cl)c(Cl)c2)C1 (stereo partly drawn),87%,0%,29%
COc1cc(OC)cc(-c2nn(-c3ccc([N+](=O)[O-])cc3Cl)c(=S)n2CC2CCCO2)c1 (stereo not drawn),98%,98%,5%
Br.CC1(C)NC(N)=NC(=N)N1OCCCc1cc(Cl)c(Cl)cc1Cl,95%,96%,55%
Cc1nnsc1C(=O)Nc1cccc(-c2cccc(-c3nc4ccccc4[nH]3)c2)c1,100%,34%,14%
Nc1c(Cl)cc(C(O)CNCCCCCCOCCC=C2CCOCC2)cc1Cl (stereo not drawn),100%,9%,7%
O=C(Cn1c2ccccc2c(=O)c2ccc(Cl)cc21)Nc1ccc(C(F)(F)F)cc1,99%,100%,30%
Cc1cc(N)c2cc(NC(=O)c3cccc4ccccc34)ccc2n1.Cl,98%,13%,18%
CC1CCN(Cc2ccc(NC(=O)c3cc4ccc5cccnc5c4[nH]3)cc2)CC1,100%,93%,10%
Clc1ccc2c(NN=Cc3ccccc3)ccnc2c1,100%,94%,0%
CC(C)CC(C)NC(=O)C1Cc2c([nH]c3ccc(F)cc23)C2(CCN(Cc3ccccc3)CC2)N1 (stereo not drawn),97%,49%,18%
CN(CCCNCc1ccc2ccccc2c1)CCCNCc1ccc2ccccc2c1.Cl,100%,79%,100%

SMILES,Inhibition (Plasmodium falciparum [1]),Inhibition (Plasmodium falciparum [2]),Inhibition (HepG2)
Cc1ccccc1C1CCN(C2CCC(NC(=O)/C=C/c3cccc(C(F)(F)F)c3)CC2)CC1 (stereo not drawn),100%,54%,96%
CCC(C)NS(=O)(=O)c1ccc2nc(Nc3ccc(C)cc3)n([C@H](C)C(C)(C)C)c2c1 (stereo partly drawn),98%,98%,2%
CC(C)C1=C[C@H]2C[C@]3(C4OCCO4)[C@@H]4CC[C@@H](C)[C@H]4C[C@@]2(C(=O)OCC2COCO2)[C@]13C(=O)OC(c1ccccc1)c1ccccc1 (stereo partly drawn),92%,96%,2%
Br.CC=CCON1C(=N)NC(=N)NC1(C)C,94%,1%,57%
CC(C)C1CCc2nc(N)nc(N)c2C1.Cl (stereo not drawn),95%,0%,70%
N#Cc1ccc(C(=O)Nc2ccc(Cl)c(N3CCN(CCc4ccccc4)CC3)c2)cc1.O=C(O)C(F)(F)F,90%,35%,5%
Cc1ccc(C(=O)Nc2cc(C(F)(F)F)cc(C(F)(F)F)c2)cc1[N+](=O)[O-],100%,61%,17%
Cc1ccccc1C1CCN(C2CCC(NC(=O)/C=C/c3cc(F)ccc3F)CC2)CC1 (stereo not drawn),85%,36%,47%
CCc1cn2c3c(cc(C(=O)N[C@@H](Cc4cccc(Cl)c4)[C@H](O)CNC4CCOCC4)cc13)N(C)S(=O)(=O)CC2.O=CO,98%,98%,2%
CC(CN1CCN(C)CC1)C(=O)Nc1cccc(-c2ccc(-c3nc4ccccc4[nH]3)s2)c1 (stereo not drawn),97%,59%,2%
Cc1ccc(NC(=O)C(C)Sc2nnc(-c3ccccc3Br)[nH]2)cc1 (stereo not drawn),89%,90%,2%
CC(C)C[C@@H](/C=N/NC(N)=O)NC(=O)[C@H](CC(C)C)NC(=O)[C@H](CC(C)C)NC(=O)OCc1ccccc1,100%,99%,41%
Br.CC1(C)NC(N)=NC(=N)N1OCCc1cccc2ccccc12,95%,97%,57%
CCCCCN1CCCCC(NS(=O)(=O)c2ccc(C(=O)Nc3cccc(C(F)(F)F)c3)cc2)C1.O=C(O)C(F)(F)F (stereo not drawn),93%,2%,14%
CN1CCc2cc(Br)c(O)cc2C1Cc1ccccc1Cl.Cl (stereo not drawn),98%,88%,2%
CCCCOc1c(CCC)cc(Cc2cnc(N)nc2N)cc1CCC.Cl,97%,0%,27%
Nc1oc2c(CN3CCCCCC3)c(O)ccc2c(=O)c1-c1nc2ccccc2s1,100%,99%,12%
CC(=O)/N=C1\N=C(NC(C)=O)NC(C)(C)N1OCCCOc1ccc(Cl)c(Cl)c1,96%,94%,65%
CC(C)(C)c1ccc(CN2CCC(NC(=O)c3ccc(-c4ccccc4F)s3)CC2)cc1.O=C(O)C(F)(F)F,85%,37%,36%
N=C(N)NN=CC(=O)Nc1ccc(C(F)(F)F)cc1.O=S(=O)(O)O,100%,9%,5%
CN(C(=O)c1cc2c(-c3cncnc3)cccc2[nH]1)c1ccccc1,92%,99%,1%

SMILES,Inhibition (Plasmodium falciparum [1]),Inhibition (Plasmodium falciparum [2]),Inhibition (HepG2)
COc1ccc(CC(Cc2ccc(OC)cc2)NCC(O)c2cccc(Cl)c2)cc1 (stereo not drawn),100%,98%,11%
CN(C)CCCNCc1ccc(-c2ccc(F)c(Cl)c2)o1.Cl,93%,69%,29%
O=C(NCc1ccc(Cl)c(Cl)c1)c1cc(CNC2CCNCC2)ccc1O,82%,2%,2%
COc1ccc2nc3cc(Cl)ccc3c(NCCN3CCN(C)CC3)c2c1.Cl,100%,99%,29%
O=C(Nc1cccc(-c2cccc(CN3CCCC3)c2)c1)c1cccc(Cl)c1.O=C(O)C(F)(F)F,89%,30%,44%
COc1cc2nc(N(C)Cc3cc4c(Cl)cccc4s3)nc(N)c2cc1OC.Cl,90%,27%,32%
COc1cc2nc(NCCc3cccc(Cl)c3)nc(NCc3ccccc3)c2cc1OC,100%,100%,97%
Cc1cccc(CNc2nc(C)cc(NCCC(=O)Nc3ccccc3)n2)c1.O=C(O)C(F)(F)F,100%,54%,15%
CC(CO)(CO)NCc1cc2c3ccccc3c(CNC(C)(CO)CO)cc2c2ccccc12.CS(=O)(=O)O,96%,98%,40%
C[C@@H]([C@@H](CCCc1ccc(Cl)cc1)C(=O)N[C@H](C(=O)Nc1cccnc1)C(C)(C)C)N(O)C=O,100%,99%,7%
CC(=O)Nc1ccc(Nc2cc(C)nc(Nc3ccc(NC(C)=O)cc3)n2)cc1,99%,65%,4%
O=C(Nc1ccc(-c2nc3ccccc3[nH]2)cc1)C1CCN(Cc2ccc(F)cc2)CC1,100%,91%,13%
CN(C)CCCn1c(C(=O)OC(c2ccccc2)c2ccccc2)cc2cc(OCc3ccccc3)ccc21,82%,85%,12%
c1ccc(CN2CCCN(c3ccc4c(c3)CCN(Cc3ccc(-c5ncc[nH]5)cc3)CC4)CC2)cc1,100%,73%,6%
C=C[C@H]1CN(CCCCCCC)CC[C@H]1CCN(C)c1ccnc2ccc(OC)cc12.O=C(O)C(=O)O,97%,93%,22%
COc1ccc2nccc(N3C[C@H]4C[C@@H]3CN4CCNCc3ccc4c(n3)NC(=O)CS4)c2n1.Cl,99%,0%,21%
Cc1ccc(Nc2nc(N/N=C/c3cc4c(cc3Br)OCO4)nc(Nc3ccc([N+](=O)[O-])cc3)n2)cc1C,100%,89%,23%
O=C(CSc1ccccn1)Nc1c(F)cccc1F,88%,0%,0%
CN1CCC(c2cc3c(cc2Br)CCN3C(=O)Nc2ccc(-c3ccncc3)c(Cl)c2)CC1,91%,0%,26%
